Test results from PubChem BioAssay (NCATS).
Inconclusive results are not listed. A number with no mark means an inactive call. Activity calls are given as the source filed them. Calls come from the whole dose curve; as a rule, active = well fitted cell-killing curve with a large enough effect; inconclusive = small, poorly fitted or top-dose-only effect; inactive = flat fitted curve, though single readings scatter. Bridge positions count the residues as written; N and C are the ends. Square brackets hold non-standard residues; d marks the D form. Side chains are listed from the residue outwards. Peptide text beside a SMILES is read from it. * marks the point of attachment. Phg(4-OMe) = COc1ccc([C@H](N)C(=O)O)cc1; d(aIle) = CC[C@H](C)[C@@H](N)C(=O)O; d(aThr) = C[C@@H](O)[C@@H](N)C(=O)O; NMeF = CN[C@@H](Cc1ccccc1)C(=O)O; Isobutyryl = CC(C)C(=O)*

Experiment: G06 Cancer Cell Toxicity qHTS against the NCATS CANVASS Library (AID 1347368); note: nearly all actives have a fitted effect of over 60% in size
Conditions: G06 dog glioma cells, viability ATP luminescence, 72 h; series mostly up to 46.1 µM; activity change, negative = cytotoxic: at the top concentration
How it was run: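 ATP luminescence (CellTiterGlo) readout of cytotoxicity. Canine G06 glioma cells, 500/well, 72 hr incubation at 37C with compounds; bortezomib titration served as control.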
% is set by controls: 0 for no effect and ±100 for the full control effect; potency is the fitted concentration of half-maximal effect.

Compound | activity change, negative = cytotoxic [%] | Potency | outcome
CC(C)=CCC[C@]12c3cc4c(cc3CC[C@@]1(C)[C@H](C)CC[C@@H]2O)[nH]c1ccccc14 | -19.6 |  | 
C/C=C/C1C=CC2CC(C)CC(C)C2C1C(=O)CC(=O)NC(CO)C/C=C/CCCCC (stereo not drawn) |  | 1.32 µM (active) | 
C=C1CC[C@@H](Br)C(C)(C)[C@]12CC=C(C)C(=O)C2 | -4.58 |  | 
C=CC(CCCCC)C1C(=O)NC(=O)C1C(=O)C1C(/C=C/C)C=CC2CC(C(=O)O)CC(C)C21 (stereo not drawn) | -12.2 |  | 
COc1cc(/C=C/C(=O)OC[C@@H](Cc2ccc(O)c(OC)c2)[C@@H](COC(=O)/C=C/c2ccc(O)c(OC)c2)Cc2ccc(O)c(OC)c2)ccc1O |  | 14.8 µM (active) | 
O=C1CC2OCC=C3CN4C5CC3C2[C@@H]2N1c1ccccc1[C@]52C[C@@H]4C1=C[C@H]2C3CC4N(CC[C@@]45c4ccccc4N(C1=O)[C@@H]25)C/C3=C/CO (stereo partly drawn) |  | 23.5 µM (active) | 
CC[C@H](C)[C@H]1NC(=O)[C@@H](NC(=O)C(C)C)[C@@H](C)OC(=O)[C@H](COC(=O)CNC(C)=O)NC(=O)[C@@H]([C@@H](C)O)NC(=O)[C@H](Cc2ccccc2)N(C)C(=O)[C@H](c2ccc(OC)cc2)NC1=O (Isobutyryl-T[d(aIle)][Phg(4-OMe)][NMeF][d(aThr)]S([Gly-Ac]); ester 1-C) | -13.7 |  | 
C=C(C)CC[C@H](Cc1c(O)cc(O)c2c1O[C@H](c1ccc(O)cc1)CC2=O)C(=C)C | -29.2 |  | 
COc1ccc2[nH]c3c(c2c1)CCN1C[C@H]2C[C@@H](OC(=O)c4cc(OC)c(OC)c(OC)c4)[C@H](OC)[C@@H](OC)[C@H]2C[C@H]31 |  | 1.48 µM (active) | 
CC(=O)O[C@H]1c2ccccc2-c2c3c(cc4c2[C@@H]1N(C(C)=O)CC4)OCO3 | -11 |  | 
C=CC(CCCCC)C1C(=O)NC(=O)C1C(=O)C1C2C(C)CC(C(=O)O)CC2CC1(O)C(=O)/C=C/C (stereo not drawn) |  |  | inactive
O[C@H]1c2ccccc2-c2c3c(cc4c2[C@@H]1NCC4)OCO3 |  | 16.6 µM (active) | 
C[C@]12CCC[C@](C)(C(=O)O)[C@@H]1CC[C@@]1(C)c3cocc3CC[C@H]21 | 0.388 |  | 
COc1cc(C2OCC3C(c4ccc(O)c(OC)c4)OCC23)ccc1O (stereo not drawn) |  |  | inactive [at 9.19 µM]
COc1cc(O)c(C(=O)[C@@H]2[C@H](CC=C(C)C)C(C)=CC[C@H]2c2ccccc2)c(O)c1 | -25 |  | 
C[n+]1cc2cc(C(N)=O)[nH]c3c(=N)c(Cl)c(N)c1c23 |  | 5.26 µM (active) | 
COc1cc2c(c(O)c1O)C(=O)c1c(coc1C)C2=O |  | 11.8 µM (active) | 
CN1CC[C@]2(c3cccc4c3N[C@H]3N(C)CC[C@@]43[C@]34CCN(C)[C@H]3Nc3ccccc34)c3ccccc3N[C@H]12 |  | 7.43 µM (active) | 
CC[C@H]1[C@H](C)[C@H](c2cc(OC)c(OC)cc2OC)[C@@H](C)[C@H](c2cc(OC)c(OC)cc2OC)[C@@]12C=C(OC)C(=O)C=C2OC |  | 23.5 µM (active) | 
CC(=O)Oc1cc2c(c(OC(C)=O)c1C1CCc3cc(Cl)c(Cl)n31)C(=O)n1c-2cc(Cl)c1Cl (stereo not drawn) |  | 14.8 µM (active) | 
C/C=C(/C)c1c(Cl)c(O)c(C)c2c1Oc1c(Cl)c(O)c(Cl)c(C)c1C(=O)O2 | -14.1 |  | 
CC(C)C[C@@H]1c2c(O)c(C=O)c(O)c(C=O)c2O[C@]2(C)C=C[C@@H](C(C)C)C[C@H]12 | -14.9 |  | 
C/C=C(/C)c1cc(O)c(C)c2c1Oc1cc(O)cc(C)c1C(=O)O2 | -20.8 |  | 
CC(C)[C@]12CC[C@@]3(C)[C@H](C)CC[C@H](O)[C@@]3(CC1)c1cc3c(cc12)[nH]c1ccccc13 |  |  | inactive
C/C=C(/C)c1c(Cl)c(OC)c(C)c2c1Oc1c(Cl)c(O)c(Cl)c(C)c1C(=O)O2 | -6.27 |  | 
C/C(=C\CC[C@@H](C)[C@H]1CC[C@]2(C)C3=CCC4C(C)(C)[C@@H](O)C[C@@H](O)[C@]4(C)C3[C@H](O)C[C@@]12C)CO (stereo partly drawn) |  |  | inactive
COC12OC1(C13OC1(OC)C(=O)c1cc4cc(C)oc(=O)c4c(O)c1C3O)C(O)c1c(cc3cc(C)oc(=O)c3c1O)C2=O (stereo not drawn) | -26 |  | 
CO[C@H]1[C@@H](OC(=O)/C(C)=C\[C@@H]2O[C@@H]2[C@H]2O[C@H]2C)[C@H](O)[C@H](OCC23C[C@@H]4[C@H](C)CC[C@H]4C4(C=O)CC2C=C(C(C)C)C34C(=O)O)O[C@@H]1C (stereo partly drawn) | -6.39 |  | 
